Results taken from PubChem BioAssay (NCI).
This is part of a sample that, as a whole, favours compounds with a hit. Of some 83,000 tested, about 20% had one in any assay.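 Cells were grown in 96-well plates and exposed to the test compound at a single concentration for 48 hours; results are reported as percent growth, with values below 10 considered active.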 Values without a mark were called inactive. Calls of active or inactive are those of the source.

Assays:
Experiment in all cases: NCI-60 one-dose screen, 48 h (100 = growth as untreated, 0 = no growth, -100 = all killed)
Details in all cases: 10 µM unless noted
DU-145 prostate = tested on: DU-145 prostate
K-562 leukemia = tested on: K-562 leukemia
MALME-3M melanoma = tested on: MALME-3M melanoma
MDA-MB-231 breast = tested on: MDA-MB-231 breast
RXF 393 renal = tested on: RXF 393 renal
SF-268 CNS = tested on: SF-268 CNS
SF-295 CNS = tested on: SF-295 CNS
SF-539 CNS = tested on: SF-539 CNS
UACC-257 melanoma = tested on: UACC-257 melanoma
M14 melanoma = tested on: M14 melanoma

| Compound | growth (DU-145 prostate) | growth (K-562 leukemia) | growth (MALME-3M melanoma) | growth (MDA-MB-231 breast) | growth (RXF 393 renal) | growth (SF-268 CNS) | growth (SF-295 CNS) | growth (SF-539 CNS) | growth (UACC-257 melanoma) | growth (M14 melanoma) |
| --- | --- | --- | --- | --- | --- | --- | --- | --- | --- | --- |
| N#Cc1ccc(N2Cc3cc(Cl)ccc3OC3=C2C(=O)N(Cc2ccccc2)C3=O)cc1 | -75.7% (active) | -22.3% (active) | -64.4% (active) | -15.9% (active) | -79.8% (active) | -43.3% (active) | 69.4% | -60.3% (active) | -56.1% (active) | -35.7% (active) |
| CCC1=C[C@H]2CN(CCc3c([nH]c4ccccc34)[C@@](C(=O)OC)(c3cc4c(cc3OC)N(C)[C@H]3[C@@](O)(C(=O)OC)[C@H](OC(C)=O)[C@]5(CC)[C@@H]6C[C@@H]6CN6CC[C@]43[C@@H]65)C2)C1 | 18.3% | 2.96% (active) | 37.3% | -21.9% (active) | 47.6% | 7.66% (active) | 11.1% | -13.3% (active) | 55.1% | -32% (active) |
| Cc1nn(-c2ccc(-c3ccc(OC(F)(F)F)cc3)cc2)c2nc(-c3ccccc3)nc(N)c12 | 104% | 93.1% | 118% | 85.1% | 104% | 97.2% | 110% | 100% | 101% | 102% |
| CC(=O)c1ccc(NC(=O)CSc2nnc(-c3cc(-c4ccc(Cl)cc4)nc4ccccc34)o2)cc1 | 90% | 63% | 70.8% | 53.7% | 87.2% | 82.4% | 88.3% | 74.2% | 97.5% | 77.6% |
| COc1cc(-c2csc(NC(=O)Nc3cc(Cl)cc(Cl)c3)n2)cc(OC)c1OC | -15.6% (active) | 32.4% | -31.5% (active) | -14.5% (active) | 15.6% | 27.7% | -46.1% (active) | 46.4% | 56.7% | -6.33% (active) |
| COc1ccc(-c2cc(C(=O)N3N=C(c4ccc(N)cc4)CC3c3ccc(OC)cc3)c3cc(OC)ccc3n2)cc1 (stereo not given) | 80.2% | 11.8% | 71.3% | 73.6% | 68.2% | 54.9% | 64.1% | 34% | 60.8% | 38.4% |
| C=C1C(=O)O[C@H]2[C@H]1CC/C(COC(=O)c1cccnc1N)=C\CC[C@@]1(C)O[C@@H]21 | 14% | 10.1% | -3.98% (active) | -9.35% (active) | -2.17% (active) | 23.9% | 34.5% | 12.6% | 57.8% | 10.2% |
| Nc1cc(N)nc(SCC(=O)O)n1 | 104% | 101% | 103% | 95.4% | 115% | 101% | 106% | 102% | 84.8% | 102% |
| O=C(O)c1cc(N=Nc2ccc(-c3ccc(N=Nc4c(S(=O)(=O)O)cc5ccc(Nc6ccccc6)cc5c4O)cc3)cc2)ccc1O | 109% | 91.3% | 86% | 98% | 112% | 93.1% | 99.7% | 108% | 107% | 106% |
| Nc1cccc(C(=O)Nc2ccc3c(O)c(N=Nc4ccc(N=Nc5ccc(S(=O)(=O)O)cc5)cc4)c(S(=O)(=O)O)cc3c2)c1 | 107% | 76.2% | 97.1% | 103% | 121% | 101% | 103% | 99.9% | 100% | 98.3% |
| O=S(=O)(Nc1nccs1)c1ccc(Nc2nc(-c3ccncc3)cs2)cc1 | 106% | 109% | 113% | 105% | 110% | 107% | 120% | 88.2% | 109% | 103% |
| C#C[C@@]1(O)[C@@H](CO)O[C@@H](n2cc(-c3ccco3)c3c(N)ncnc32)[C@@H]1O | 67.9% | 86.1% | 59.4% | 102% | 80.9% | 83% | 76.9% | 46% | 89.3% | 69.9% |
| C=C(C)[C@@H]1CC[C@]2(C(=O)N3CCN(C)CC3)CC[C@]3(C)[C@H](CC[C@@H]4[C@@]5(C)C/C(=C/c6ccco6)C(=O)C(C)(C)[C@@H]5CC[C@]43C)[C@@H]12 | 84.3% | 36.2% | 66.8% | 58.8% | 45.2% | 68.9% | 18.9% | 62% | 48.6% | 59.9% |
| O=C1CCC23OC(C(O)c4ccccc4N12)C1C(Br)=NOC13 (stereo not given) | 107% | 96.3% | 102% | 105% | 114% | 91.9% | 106% | 93.3% | 98.1% | 104% |
| O=C(CCl)N1CCCc2ccccc21 | 97.7% | 101% | 98.3% | 99.5% | 89.1% | 94.9% | 95.7% | 103% | 107% | 93.9% |
| COc1ccc2c(c1)/C(=C1\S/C(=N/c3nnc(C)s3)NC1=O)C(=O)N2Cc1ccc(Cl)cc1 | 52.4% | 38.3% | 72.5% | 89.5% | 75.8% | 46% | 14.9% | 48.7% | 83.6% | 45.6% |
| COC(=O)c1oc2c(C(=O)/C=C/c3ccc(OC)cc3)c(OCCCN3CCCCC3)ccc2c1C | 15.4% | -16.2% (active) | -64.4% (active) | 32.4% | -75.2% (active) | -2.59% (active) | 11.6% | -55.8% (active) | 40.1% | -40.3% (active) |
| C#C[C@@]1(O)[C@@H](CO)O[C@@H](n2cc(F)c3c(N)ncnc32)[C@@H]1O | 2.84% (active) | 9.21% (active) | -30.2% (active) | -14.8% (active) | -36.8% (active) | 15.9% | -23% (active) | 0.929% (active) | 2.98% (active) | -42% (active) |
| O=c1cc(/C=N\Nc2nc(-c3ccc(Cl)cc3Cl)cs2)c2cc(Cl)ccc2o1 | 102% | 84.1% | 116% | 82.8% | 114% | 101% | 95.2% | 94.3% | 99.2% | 91.4% |
| CN(C)c1ccc(-c2ccc3[nH]c(=O)nc(-c4ccc(F)cc4)c3c2)cn1 | 51.6% | 11.9% | 64.4% | 47.7% | 41.5% | 45.5% | 21.5% | 24.2% | 54.4% | 22.7% |
| COc1c(O)cc2oc3cc(O[C@@H]4OC(C)[C@@H](O)[C@H](O)C4O)c(CC=C(C)C)c(O)c3c(=O)c2c1CC=C(C)C (stereo not given in full) | 103% | 74.3% | 103% | 89.5% | 103% | 92.7% | 93.3% | 99% | 104% | 99.8% |
| Cc1cc(C)c(NC(=O)c2sc3nc4c(cc3c2N)CCCCCC4)c(C)c1 | 66.4% | 16.8% | 57.4% | 88.2% | 65.8% | 59.4% | 38.1% | 60% | 62.8% | 27% |
| CN1CCN(CC#CCOC(=O)CNC(=O)[C@]23CCC(C)(C)C[C@H]2C2=CC[C@@H]4[C@@]5(C)CC[C@H](O)C(C)(C)[C@@H]5CC[C@@]4(C)[C@]2(C)CC3)CC1 | 96.7% | 70.1% | 92.5% | 95.5% | 78.1% | 88% | 96.9% | 83.5% | 95.1% | 96.8% |
| CCOCc1nc2ccccc2c(=O)[nH]1 | 107% | 119% | 89.6% | 103% | 117% | 101% | 99.6% | 102% | 108% | 96.2% |
| Cc1cccc(NC(=O)c2sc3nc4c(cc3c2N)CN(Cc2ccccc2)CC4)c1C | 0.783% (active) | 13.1% | 53.5% | 45.2% | 16.9% | 41.4% | 27.6% | 19.8% | 87.9% | 4.27% (active) |
| COc1ccc(Cl)c([N+](=O)[O-])c1 | 108% | 99.8% | 106% | 102% | 108% | 104% | 98% | 91.9% | 111% | 96.3% |
